Test results: PubChem BioAssay AID624330 (Southern Research Specialized Biocontainment Screening …, 2012)
In all, about 340,000 compounds went through this assay and about 2,100 (0.62%) were called active.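 The calls were made as follows: active = first-screen hits whose inhibition reached a set limit at any dose in the follow-up dose series; inconclusive = inhibition above the set first-screen limit but never retested; inactive = the rest.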 The list is a sample of the results. Results with a measured potency or affinity are listed apart.

Target: Rac GTPase-activating protein 1 (Homo sapiens) (UniProt Q9H0H5)
Sequence (Q9H0H5 whole entry, looked up): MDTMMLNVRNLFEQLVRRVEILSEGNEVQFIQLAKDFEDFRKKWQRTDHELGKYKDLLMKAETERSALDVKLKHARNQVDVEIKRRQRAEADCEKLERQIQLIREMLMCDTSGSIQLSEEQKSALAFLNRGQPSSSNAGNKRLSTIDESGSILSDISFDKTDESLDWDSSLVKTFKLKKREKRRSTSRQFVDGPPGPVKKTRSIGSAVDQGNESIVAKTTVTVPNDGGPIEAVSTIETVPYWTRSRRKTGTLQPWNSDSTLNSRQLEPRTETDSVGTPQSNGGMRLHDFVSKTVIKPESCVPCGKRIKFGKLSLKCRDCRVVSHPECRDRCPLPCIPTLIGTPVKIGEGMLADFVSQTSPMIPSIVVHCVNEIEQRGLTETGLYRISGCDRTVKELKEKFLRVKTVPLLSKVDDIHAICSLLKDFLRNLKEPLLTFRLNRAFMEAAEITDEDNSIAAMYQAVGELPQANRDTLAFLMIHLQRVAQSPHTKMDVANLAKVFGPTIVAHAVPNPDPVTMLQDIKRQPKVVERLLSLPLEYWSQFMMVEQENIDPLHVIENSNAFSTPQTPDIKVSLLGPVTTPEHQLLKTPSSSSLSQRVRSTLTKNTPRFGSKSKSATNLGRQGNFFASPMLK
Assay: MgcRacGAP GTPase-activating activity inhibitors, confirmation, biochemical, ADP Hunter fluorescence, primary and confirmatory (AID 624330);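 also: fluorescence reports GDP produced by GAP-driven GTP hydrolysis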
Settings: MgcRacGAP-stimulated Rac1 GTP hydrolysis, at 30 µM, hits give high values, GST-tagged Rac1 F28L mutant substrate

inhibition, inactive:
CCCCCC(=O)C(=O)c1ccc(O)cc1O -2.38%
O=C(NNC(=O)c1cccnc1)NC1CCCCC1 7.92%
CSc1cccc(NS(=O)(=O)c2cc(Br)cnc2N)c1 -1.74%
O=C(Nc1ccc(N2CCCCC2)cc1)c1ccc(F)cc1 4.29%
O=C(Nc1ccc(N2CCCCC2)cc1)c1ccccc1 36.6%
CC(=O)N1CCN(c2ccc(NC(=O)c3ccccc3C)cc2)CC1 9.24%
O=C(Nc1ccc(N2CCCCCC2)cc1)c1ccccc1Cl 20.3%
CC(c1ccncn1)N(C)C(=O)c1ccc2oc(Cc3ccccc3)nc2c1 (stereo not given) 6.98%
CC1CCCCC1NC(=O)CN(C)S(=O)(=O)c1cccc2nsnc12 (stereo not given) 9.08%
COc1ccc(/C=N/NC(=S)NCC2CCCO2)cc1 (stereo not given) 5.53%
S=C(NCc1ccco1)N/N=C/c1ccc(Cl)cc1 17.1%
COc1ccc(/C=N/NC(=O)C(=O)N2CCCCCC2)cc1O 11.9%
CCOc1ccc(/C=N/NC(=O)CN2CCCCC2)cc1OCC 10.1%
COc1cc(/C=N/NC(=S)NCC2CCCO2)cc(OC)c1OC (stereo not given) 7.93%
COc1ccc(/C=N/NC(=O)C(=O)N2CCCC2)cc1OC 7.5%
CCCOc1ccc(/C=N/NC(=O)CN2CCCCC2)cc1OCC 0.56%
S=C(NCc1ccco1)N/N=C/c1ccncc1 2.98%
Cc1ccc(C2CN(CCC(N)=O)C(=O)CO2)cc1 (stereo not given) 3.49%
CC1CCCCC1NC(=O)CCCCCn1c(=S)[nH]c2ccsc2c1=O (stereo not given) 6.67%
CC1=C([N+](=O)[O-])C(c2ccccc2C(F)(F)F)NC(=O)N1C (stereo not given) 2.05%
COc1ccc2c(C)cc(SCC(=O)NC3CCCCC3)nc2c1 3.25%
O=C(CN1C(=O)COc2ccccc21)N1CCc2ccccc2C1 2.34%
O=C(NCCc1csc(-c2ccccc2)n1)c1ccc(Br)o1 9.81%
O=C(COC(=O)c1ccc(F)c(S(=O)(=O)N2CCOCC2)c1)NCc1ccc(Cl)cc1 -1.94%
N#CCCn1cc(C(=O)Nc2ccc([N+](=O)[O-])cc2)c(-c2cccs2)n1 4.36%
C[C@@H]1CN([C@H](C)CO)C(=O)c2cc(Br)cnc2O[C@@H]1CN(C)C(=O)c1ccccc1 14.7%
Cn1c(=O)cc(OCCCC(=O)NCCCN2CCN(Cc3ccccc3)CC2)c2ccccc21 2.96%
C=CCOc1ccc(/C=N/NC(=O)C(=O)N2CCCCCC2)cc1OC 2.52%
COc1cc(/C=N/NC(=O)C(=O)NCC2CCCO2)cc(Cl)c1O (stereo not given) 21.6%
O=C(NCC1CCCO1)C(=O)N/N=C/c1ccc(O)c(Cl)c1 (stereo not given) 26.7%
O=C(N/N=C/c1cccc(O)c1)C(=O)N1CCCCCC1 0.3%
CCN(Cc1nc(-c2ccc(C)cc2)no1)C(=O)c1ccco1 2.23%
Cc1nnc(NC(=O)CSc2ccccc2N)s1 6.42%
CCOc1cccc2cc(C(=O)N3CCOCC3)c(=O)oc12 5.1%
O=C(Cn1cccc1C(=O)c1ccccc1)NCc1cccnc1 14.8%
O=C(CSc1nc2ccccc2[nH]1)Nc1c(F)c(F)c(F)c(F)c1F 1.98%
COc1ccccc1S(=O)(=O)Cc1ccc(C(=O)NC2CCCCC2)o1 5.84%
CCOC(=O)C1CCN(Cc2ccc(O)c(OC)c2)CC1 27.4%
CCOc1cc(CN2CCC(N3CCC(C(=O)NC4CC4)CC3)CC2)ccc1O 17.9%
COc1cc(CN2CCC(C(=O)N3CCCC(C)C3)CC2)cc(OC)c1O (stereo not given) 26.8%
COc1cc(CN2CCCCCC2)cc(Br)c1O 15.4%
COc1cc(CN2CCC(C(=O)NC3CCCC3)CC2)cc(OC)c1O 23.1%
COc1ccc(CN2CCC(C(=O)N3CCCC(C)C3)CC2)cc1OC (stereo not given) 12.3%
COCc1cc(C(C)=O)ccc1OCC(=O)Nc1ccc(NC(C)=O)cc1 1.37%
CC(NC(=O)c1ccc(Br)o1)c1ccccc1 (stereo not given) 7.96%
CCC(=O)N(CCc1ccccc1)Cc1cc2cc3c(cc2[nH]c1=O)OCO3 8.92%
N#CC(=Cc1ccccn1)c1nc(-c2ccc(Cl)cc2)cs1 6.28%
Cc1ccc(C(=O)NCC(=O)NCC(=O)OCc2ccc(Cl)cc2)cc1 8.02%
O=C(CCCn1c(=O)[nH]c2ccccc2c1=O)NCCSCc1ccccc1 -5.64%
Cn1c(=O)[nH]c2c(cnn2C)c1=O -2.19%
CCCn1c(N)c(Br)c(=O)[nH]c1=O 12.3%
Cn1nnnc1SCCNC(=O)C1CCC(=O)N(Cc2ccccc2F)C1 (stereo not given) 11%
Cc1cc(Nc2cccc([N+](=O)[O-])c2)c2ccccc2n1 13.8%
Cc1cc(Nc2ccc([N+](=O)[O-])cc2)c2ccccc2n1 4.06%
O=C(c1cccc(S(=O)(=O)N2CCc3ccccc32)c1)N1CCN(CCO)CC1 1.12%
O=C(NNc1c2ccccc2nc2ccccc12)c1ccccc1Cl 8.54%
O=C(NNc1c2ccccc2nc2ccccc12)c1ccccc1O 9.79%
Cc1ccc(S(=O)(=O)NCC(=O)N(CC2CCCO2)C(C(=O)NC2CCCC2)C(C)C)cc1 (stereo not given) -2.26%
N#CCCN1CCN(CCC#N)C1=S -2.38%
N#CCCN1CCn2c1nc1ccccc12 7.51%
COc1ccc(Cc2nc3c4c(ncn3n2)Oc2c(ccc3ccccc23)C4c2ccc(OC)c(OC)c2)cc1 (stereo not given) 0.4%
COc1cccc(-c2nnc(NC(=O)CCS(=O)(=O)c3ccc(F)cc3)o2)c1 9.6%
OCC[C@H]1C[C@H](O)[C@@H](O)[C@]2(CCCc3ccccc3O2)O1 6.49%
CC(NC(=O)N(Cc1ccccc1)Cc1ccc2c(c1)OCO2)(C(F)(F)F)C(F)(F)F -1.55%
CC(C)(C)N(Cc1ccccc1)C(=O)COC(=O)/C=C/c1ccc2c(c1)OCO2 7.28%
